According to PubChem BioAssay AID1159580 (chemical genetic matrix, 2015):
Values joined by “and” are separate entries in the source; they are usually repeats but may differ in a detail not shown here. Identical values can stand only once. The whole screen tested about 5,500 compounds, of which about 2,000 (36%) were called active. Inconclusive results (about 18%) are left out. No stated cut-off is given here; in the data, active means normalized growth mostly below about 0.91 (no sharp cut-off); inconclusive means no clear call, values can overlap the other calls; inactive means mostly above about 0.92. This is one part of the list.

Assay: chemical genetic growth profiling, strain panel (AID 1159580);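 further: tested at 20 µM; growth read once vehicle control cultures reached saturation at 30 °C; 1 = growth at the plate median or of vehicle wells; lower values mean less growth of the strain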
Conditions: S. cerevisiae deletion strains, growth OD

Measured: normalized growth

CC1(C)O[C@@H]2CC3C4CCC5=CC(=O)C=C[C@]5(C)[C@@]4(F)[C@@H](O)C[C@]3(C)[C@]2(C(=O)CO)O1 (some centres not stated)
inactive: locus YAL013W, strain DEP1, hits give low values 1.02 | locus YAL021C, strain ccr4, hits give low values 0.99 | locus YAL026C, strain drs2, hits give low values 1 | locus YAL030W, strain snc1, hits give low values 0.996 | locus YBL061C, strain skt5, hits give low values 0.98 | locus YBR009C, strain hhf1, hits give low values 0.992 | locus YBR021W, strain FUR4, hits give low values 0.946 | locus YBR023C, strain chs3, hits give low values 0.993 | locus YBR171W, strain sec66, hits give low values 1 | locus YBR229C, strain ROT2, hits give low values 1.01 | locus YBR231C, strain swc5, hits give low values 0.987 | locus YBR279W, strain paf1, hits give low values 0.991 | locus YCL011C, strain gbp2, hits give low values 1.02 | locus YCL016C, strain dcc1, hits give low values 0.968 | locus YCL029C, strain bik1, hits give low values 1 | locus YCL061C, strain MRC1, hits give low values 1.01 | locus YCL069W, strain vba3, hits give low values 1.01 | locus YCR088W, strain abp1, hits give low values 1.01 | locus YDL005C, strain med2, hits give low values 1 | locus YDL035C, strain GPR1, hits give low values 1.01 | locus YDL040C, strain nat1, hits give low values 0.988 | locus YDL074C, strain BRE1, hits give low values 1.12 | locus YDL101C, strain DUN1, hits give low values 1.01 | locus YDL134C, strain PPH21, hits give low values 1.01 | locus YDL185W, strain tfp1, hits give low values 1.01 | locus YDL192W, strain arf1, hits give low values 1.01 | locus YDR001C, strain nth1, hits give low values 1 | locus YDR069C, strain doa4, hits give low values 0.998 | locus YDR101C, strain arx1, hits give low values 0.992 | locus YDR137W, strain rgp1, hits give low values 1.01 | locus YDR150W, strain NUM1, hits give low values 1.02 | locus YDR159W, strain sac3, hits give low values 0.928 | locus YDR162C, strain NBP2, hits give low values 1.01 | locus YDR195W, strain ref2 0.954 | locus YDR297W, strain sur2, hits give low values 0.997 | locus YDR318W, strain mcm21, hits give low values 0.987 | locus YDR334W, strain swr1, hits give low values 0.997 | locus YDR335W, strain msn5, hits give low values 1.02 | locus YDR388W, hits give low values 0.997 | locus YDR392W, strain spt3, hits give low values 0.884 | locus YDR502C, strain sam2, hits give low values 0.999 | locus YEL003W, strain gim4, hits give low values 0.991 | locus YEL037C, strain rad23, hits give low values 1.02 | locus YEL061C, strain CIN8 (second series), hits give low values 1 | locus YEL061C, strain CIN8, hits give low values 1.01 | locus YER015W, strain faa2, hits give low values 0.991 | locus YER016W, strain bim1, hits give low values 0.975 | locus YER110C, hits give low values 0.998 | locus YER111C, strain swi4, hits give low values 0.999 | locus YER155C, strain BEM2 (second series), hits give low values 0.983 | locus YER155C, strain BEM2, hits give low values 0.966 | locus YER167W, strain BCK2, hits give low values 1.01 | locus YFR010W, strain ubp6, hits give low values 1.01 | locus YGL078C, strain dbp3, hits give low values 1 | locus YGL086W, strain mad1, hits give low values 0.997 | locus YGL167C, strain pmr1, hits give low values 0.988 | locus YGL173C, strain kem1, hits give low values 0.98 | locus YGL227W, strain vid30, hits give low values 1.01 | locus YGL240W, strain doc1, hits give low values 0.953 | locus YGL248W, strain PDE1, hits give low values 1.01 | locus YGL253W, strain hxk2, hits give low values 1.02 | locus YGR078C, strain PAC10, hits give low values 1.03 | locus YGR135W, strain pre9, hits give low values 0.996 | locus YGR229C, strain SMI1, hits give low values 1.02 | locus YGR252W, strain gcn5, hits give low values 0.97 | locus YHR013C, strain ard1, hits give low values 0.956 | locus YHR027C, strain rpn1, hits give low values 1 | locus YHR030C, strain SLT2, hits give low values 1.01 and 0.993 | locus YHR079C, strain IRE1 (second series), hits give low values 0.989 | locus YHR079C, strain IRE1, hits give low values 0.989 | locus YHR094C, strain hxt1, hits give low values 0.994 | locus YHR129C, strain ARP1, hits give low values 1.01 | locus YHR142W, strain chs7, hits give low values 1.02 | locus YHR200W, strain rpn10, hits give low values 0.995 | locus YIL066C, strain RNR3, hits give low values 1.02 | locus YIL073C, strain SPO22, hits give low values 1.05 | locus YIL125W, strain kgd1, hits give low values 0.998 | locus YIR030C, strain dcg1, hits give low values 1.01 | locus YJL092W, strain hpr5, hits give low values 1 | locus YJL095W, strain BCK1 (second series), hits give low values 1 | locus YJL095W, strain BCK1, hits give low values 1.01 and 0.992 | locus YJL115W, strain asf1, hits give low values 0.993 | locus YJL129C, strain trk1, hits give low values 1.01 | locus YJL134W, strain LCB3, hits give low values 1.01 | locus YJL154C, strain vps35, hits give low values 0.999 | locus YJL164C, strain tpk1, hits give low values 0.994 | locus YJL166W, strain qcr8, hits give low values 0.996 | locus YJL168C, strain set2, hits give low values 0.993 | locus YJL187C, strain SWE1 (second series), hits give low values 1.02 | locus YJL187C, strain SWE1, hits give low values 0.976 | locus YJR043C, strain POL32, hits give low values 0.997 | locus YJR066W, strain TOR1, hits give low values 0.947
